Test results taken from ChEMBL document CHEMBL1961873, “Compounds: GSK PKIS; Assays: Nanosyn kinase panel” (2012).

Tests used:
[1] = target: Platelet-derived growth factor receptor beta (Homo sapiens) (UniProt P09619); settings: at 1 µM;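 also: each value is a mean percent inhibition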
[2] = target: Tyrosine-protein kinase FRK (Homo sapiens) (UniProt P42685); settings: at 0.1 µM
[3] = target: Tyrosine-protein kinase FRK (Homo sapiens) (UniProt P42685); settings: at 1 µM
[4] = target: Protein-tyrosine kinase 2-beta (Homo sapiens) (UniProt Q14289); settings: at 0.1 µM
Chain of Protein-tyrosine kinase 2-beta (Homo sapiens) (Q14289 whole entry, looked up): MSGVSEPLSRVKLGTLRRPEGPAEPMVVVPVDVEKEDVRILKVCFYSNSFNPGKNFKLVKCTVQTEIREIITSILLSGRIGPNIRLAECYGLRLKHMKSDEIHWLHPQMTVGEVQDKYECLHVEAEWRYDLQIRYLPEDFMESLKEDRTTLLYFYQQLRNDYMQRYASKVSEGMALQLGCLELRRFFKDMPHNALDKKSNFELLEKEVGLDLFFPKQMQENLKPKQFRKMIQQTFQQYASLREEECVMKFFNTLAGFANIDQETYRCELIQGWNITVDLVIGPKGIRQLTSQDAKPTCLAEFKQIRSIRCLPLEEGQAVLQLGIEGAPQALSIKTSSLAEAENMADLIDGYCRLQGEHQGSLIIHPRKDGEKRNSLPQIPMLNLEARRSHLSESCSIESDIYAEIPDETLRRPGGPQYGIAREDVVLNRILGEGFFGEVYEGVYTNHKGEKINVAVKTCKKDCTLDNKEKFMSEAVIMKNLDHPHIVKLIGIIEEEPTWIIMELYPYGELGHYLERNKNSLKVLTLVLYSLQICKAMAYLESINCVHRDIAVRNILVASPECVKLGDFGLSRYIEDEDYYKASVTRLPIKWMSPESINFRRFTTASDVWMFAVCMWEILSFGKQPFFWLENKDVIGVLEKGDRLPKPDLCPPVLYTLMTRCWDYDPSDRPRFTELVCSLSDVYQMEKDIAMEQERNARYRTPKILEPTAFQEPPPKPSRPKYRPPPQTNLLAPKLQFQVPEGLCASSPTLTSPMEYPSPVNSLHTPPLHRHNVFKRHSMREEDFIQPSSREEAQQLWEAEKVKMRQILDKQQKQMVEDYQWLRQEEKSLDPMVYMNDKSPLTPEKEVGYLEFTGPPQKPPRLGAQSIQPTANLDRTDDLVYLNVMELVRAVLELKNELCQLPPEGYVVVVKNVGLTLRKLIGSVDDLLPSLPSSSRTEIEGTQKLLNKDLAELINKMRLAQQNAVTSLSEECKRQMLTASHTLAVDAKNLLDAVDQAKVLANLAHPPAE

[5] = target: Protein-tyrosine kinase 2-beta (Homo sapiens) (UniProt Q14289); settings: at 1 µM
[6] = target: Proto-oncogene tyrosine-protein kinase receptor Ret (Homo sapiens) (UniProt P07949); settings: at 0.1 µM
[7] = target: Proto-oncogene tyrosine-protein kinase receptor Ret (Homo sapiens) (UniProt P07949); settings: at 1 µM
[8] = system: Proto-oncogene tyrosine-protein kinase receptor Ret (Homo sapiens), P07949 [V804L]; settings: at 0.1 µM
[9] = system: Proto-oncogene tyrosine-protein kinase receptor Ret (Homo sapiens), P07949 [V804L]; settings: at 1 µM
[10] = system: Proto-oncogene tyrosine-protein kinase receptor Ret (Homo sapiens), P07949 [Y791F]; settings: at 0.1 µM
[11] = system: Proto-oncogene tyrosine-protein kinase receptor Ret (Homo sapiens), P07949 [Y791F]; settings: at 1 µM
[12] = target: Macrophage-stimulating protein receptor (Homo sapiens) (UniProt Q04912); settings: at 0.1 µM
Chain of Macrophage-stimulating protein receptor (Homo sapiens) (Q04912 25-304 limits assumed): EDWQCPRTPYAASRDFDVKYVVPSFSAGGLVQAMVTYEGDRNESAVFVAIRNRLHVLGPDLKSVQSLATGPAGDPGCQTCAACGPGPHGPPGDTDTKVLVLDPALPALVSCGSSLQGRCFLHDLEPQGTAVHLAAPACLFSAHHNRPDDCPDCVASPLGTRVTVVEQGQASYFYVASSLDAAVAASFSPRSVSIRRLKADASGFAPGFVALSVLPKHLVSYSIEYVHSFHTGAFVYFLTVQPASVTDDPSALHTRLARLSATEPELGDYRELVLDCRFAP
Chain of Macrophage-stimulating protein receptor (Homo sapiens) (Q04912 310-1400 limits assumed): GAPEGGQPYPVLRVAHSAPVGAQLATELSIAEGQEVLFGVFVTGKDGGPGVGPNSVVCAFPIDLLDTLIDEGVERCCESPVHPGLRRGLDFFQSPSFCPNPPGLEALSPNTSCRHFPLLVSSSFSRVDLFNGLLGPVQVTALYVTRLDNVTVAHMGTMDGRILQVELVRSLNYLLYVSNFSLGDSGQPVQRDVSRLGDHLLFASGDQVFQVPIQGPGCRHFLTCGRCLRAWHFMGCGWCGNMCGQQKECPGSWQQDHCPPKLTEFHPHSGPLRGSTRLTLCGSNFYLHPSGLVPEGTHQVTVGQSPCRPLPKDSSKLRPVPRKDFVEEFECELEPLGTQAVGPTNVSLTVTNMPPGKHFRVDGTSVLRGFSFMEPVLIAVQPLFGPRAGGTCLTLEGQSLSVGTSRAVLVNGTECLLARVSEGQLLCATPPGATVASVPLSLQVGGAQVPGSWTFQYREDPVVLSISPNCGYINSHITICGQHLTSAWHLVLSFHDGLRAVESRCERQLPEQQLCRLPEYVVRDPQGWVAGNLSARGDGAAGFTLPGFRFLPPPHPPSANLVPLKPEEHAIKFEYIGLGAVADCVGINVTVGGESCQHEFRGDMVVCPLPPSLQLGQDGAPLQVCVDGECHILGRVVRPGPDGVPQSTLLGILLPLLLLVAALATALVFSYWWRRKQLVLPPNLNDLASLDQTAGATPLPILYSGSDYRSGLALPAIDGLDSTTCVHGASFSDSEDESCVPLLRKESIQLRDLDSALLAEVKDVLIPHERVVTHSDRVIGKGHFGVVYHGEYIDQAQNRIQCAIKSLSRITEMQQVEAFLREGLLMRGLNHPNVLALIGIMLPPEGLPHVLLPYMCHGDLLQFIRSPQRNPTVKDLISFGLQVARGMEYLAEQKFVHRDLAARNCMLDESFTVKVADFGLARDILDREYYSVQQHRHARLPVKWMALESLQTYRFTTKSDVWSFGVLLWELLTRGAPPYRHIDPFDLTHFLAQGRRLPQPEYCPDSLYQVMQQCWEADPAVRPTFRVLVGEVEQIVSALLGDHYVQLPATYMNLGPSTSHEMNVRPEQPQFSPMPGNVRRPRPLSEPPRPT

[13] = target: Macrophage-stimulating protein receptor (Homo sapiens) (UniProt Q04912); settings: at 1 µM
[14] = target: Proto-oncogene tyrosine-protein kinase ROS (Homo sapiens) (UniProt P08922); settings: at 0.1 µM
[15] = target: Proto-oncogene tyrosine-protein kinase ROS (Homo sapiens) (UniProt P08922); settings: at 1 µM
[16] = target: Proto-oncogene tyrosine-protein kinase Src (Homo sapiens) (UniProt P12931); settings: at 0.1 µM
Chain of Proto-oncogene tyrosine-protein kinase Src (Homo sapiens) (P12931 2-536 limits assumed): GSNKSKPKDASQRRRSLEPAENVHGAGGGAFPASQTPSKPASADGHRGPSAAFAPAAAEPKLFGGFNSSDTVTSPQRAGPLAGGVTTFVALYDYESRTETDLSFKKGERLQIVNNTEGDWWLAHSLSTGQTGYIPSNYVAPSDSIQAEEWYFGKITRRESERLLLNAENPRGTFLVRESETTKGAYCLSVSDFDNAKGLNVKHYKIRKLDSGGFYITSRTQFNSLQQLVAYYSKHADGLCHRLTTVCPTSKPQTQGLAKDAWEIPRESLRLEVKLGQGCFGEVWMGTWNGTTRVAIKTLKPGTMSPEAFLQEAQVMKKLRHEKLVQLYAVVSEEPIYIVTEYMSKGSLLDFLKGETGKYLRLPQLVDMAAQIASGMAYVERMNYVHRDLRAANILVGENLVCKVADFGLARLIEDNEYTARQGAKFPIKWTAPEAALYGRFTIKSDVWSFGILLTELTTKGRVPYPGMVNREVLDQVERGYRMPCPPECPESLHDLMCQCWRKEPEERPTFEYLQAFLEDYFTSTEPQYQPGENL

[17] = target: Proto-oncogene tyrosine-protein kinase Src (Homo sapiens) (UniProt P12931); settings: at 1 µM
[18] = target: Tyrosine-protein kinase Srms (Homo sapiens) (UniProt Q9H3Y6); settings: at 0.1 µM
Chain of Tyrosine-protein kinase Srms (Homo sapiens) (Q9H3Y6 whole entry): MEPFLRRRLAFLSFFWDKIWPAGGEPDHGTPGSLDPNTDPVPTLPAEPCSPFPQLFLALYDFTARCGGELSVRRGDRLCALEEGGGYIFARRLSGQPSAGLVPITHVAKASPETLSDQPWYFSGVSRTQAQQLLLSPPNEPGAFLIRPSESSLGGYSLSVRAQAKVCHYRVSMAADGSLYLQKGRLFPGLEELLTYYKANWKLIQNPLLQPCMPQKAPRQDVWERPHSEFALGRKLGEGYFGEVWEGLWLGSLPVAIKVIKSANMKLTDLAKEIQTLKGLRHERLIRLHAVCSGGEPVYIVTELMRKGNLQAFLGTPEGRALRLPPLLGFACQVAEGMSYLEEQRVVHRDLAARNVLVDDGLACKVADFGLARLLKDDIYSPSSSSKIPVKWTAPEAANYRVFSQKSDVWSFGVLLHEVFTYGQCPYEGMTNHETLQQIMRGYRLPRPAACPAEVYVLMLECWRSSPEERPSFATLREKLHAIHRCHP

[19] = target: Tyrosine-protein kinase Srms (Homo sapiens) (UniProt Q9H3Y6); settings: at 1 µM
[20] = target: Tyrosine-protein kinase SYK (Homo sapiens) (UniProt P43405); settings: at 0.1 µM;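 also: reported percentages are mean inhibition values for SYK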

Chain of Tyrosine-protein kinase FRK (Homo sapiens) (P42685 whole entry): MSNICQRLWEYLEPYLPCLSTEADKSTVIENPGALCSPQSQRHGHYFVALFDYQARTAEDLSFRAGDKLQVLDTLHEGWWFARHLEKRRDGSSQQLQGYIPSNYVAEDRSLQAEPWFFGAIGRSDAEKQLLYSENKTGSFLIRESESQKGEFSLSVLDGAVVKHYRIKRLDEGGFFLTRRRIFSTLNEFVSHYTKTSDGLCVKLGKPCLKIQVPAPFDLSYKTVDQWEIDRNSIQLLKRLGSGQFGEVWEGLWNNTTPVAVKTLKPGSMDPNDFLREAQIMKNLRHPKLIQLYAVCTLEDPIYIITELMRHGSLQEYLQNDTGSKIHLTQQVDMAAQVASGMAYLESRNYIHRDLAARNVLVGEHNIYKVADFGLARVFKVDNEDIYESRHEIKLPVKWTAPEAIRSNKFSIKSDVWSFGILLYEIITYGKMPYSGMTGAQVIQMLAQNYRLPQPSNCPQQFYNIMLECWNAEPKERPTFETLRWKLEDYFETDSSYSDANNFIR
Chain of Platelet-derived growth factor receptor beta (Homo sapiens) (P09619 whole entry): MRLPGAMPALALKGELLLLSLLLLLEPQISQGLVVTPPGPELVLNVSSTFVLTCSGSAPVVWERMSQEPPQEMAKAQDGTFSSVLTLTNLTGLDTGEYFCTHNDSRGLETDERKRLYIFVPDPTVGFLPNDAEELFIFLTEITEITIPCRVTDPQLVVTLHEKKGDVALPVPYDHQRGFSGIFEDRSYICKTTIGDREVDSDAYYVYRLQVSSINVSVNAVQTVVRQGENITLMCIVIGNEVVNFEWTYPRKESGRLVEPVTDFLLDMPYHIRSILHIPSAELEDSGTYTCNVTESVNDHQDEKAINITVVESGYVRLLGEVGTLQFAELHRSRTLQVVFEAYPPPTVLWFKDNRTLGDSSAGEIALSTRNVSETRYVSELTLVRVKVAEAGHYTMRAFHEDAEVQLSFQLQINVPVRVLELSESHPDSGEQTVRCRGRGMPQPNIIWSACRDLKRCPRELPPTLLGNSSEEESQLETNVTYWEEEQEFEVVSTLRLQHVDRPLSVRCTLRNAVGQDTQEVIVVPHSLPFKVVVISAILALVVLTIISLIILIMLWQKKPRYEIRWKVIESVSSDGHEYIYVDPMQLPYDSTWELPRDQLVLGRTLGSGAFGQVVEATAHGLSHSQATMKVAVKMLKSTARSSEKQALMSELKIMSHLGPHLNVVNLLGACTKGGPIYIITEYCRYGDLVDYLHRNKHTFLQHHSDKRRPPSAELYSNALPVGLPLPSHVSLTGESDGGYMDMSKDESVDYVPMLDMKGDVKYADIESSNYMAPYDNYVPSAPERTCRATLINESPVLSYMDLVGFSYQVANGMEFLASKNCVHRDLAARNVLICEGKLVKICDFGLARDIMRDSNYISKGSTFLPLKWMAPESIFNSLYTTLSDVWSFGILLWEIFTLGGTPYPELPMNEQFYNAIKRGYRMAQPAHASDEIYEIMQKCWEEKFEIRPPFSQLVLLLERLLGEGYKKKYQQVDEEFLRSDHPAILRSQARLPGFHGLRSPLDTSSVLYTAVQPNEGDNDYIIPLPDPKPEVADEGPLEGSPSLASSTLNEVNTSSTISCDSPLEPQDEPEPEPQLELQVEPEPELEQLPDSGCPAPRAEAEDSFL

SMILES	inhibition [1] [%]	inhibition [2] [%]	inhibition [3] [%]	inhibition [4] [%]	inhibition [5] [%]	inhibition [6] [%]	inhibition [7] [%]	inhibition [8] [%]	inhibition [9] [%]	inhibition [10] [%]	inhibition [11] [%]	inhibition [12] [%]	inhibition [13] [%]	inhibition [14] [%]	inhibition [15] [%]	inhibition [16] [%]	inhibition [17] [%]	inhibition [18] [%]	inhibition [19] [%]	inhibition [20] [%]
O=C1NC(=O)C(c2cccc(Cl)c2)=C1Nc1ccc(O)c(Cl)c1	11.5	-0.47	1.74	1	9.11	3.31	7.66	-0.49	0.64	2.27	2.96	-9.4	6	1.16	7.24	3.33	5.62	-0.46	-1.95	1.76
CS(=O)(=O)CCNCc1ccc(-c2ccc3ncnc(Nc4ccc(OCc5cccc(F)c5)c(C(F)(F)F)c4)c3c2)o1	1.85	2.17	3.48	9.54	10.4	6.1	3.78	1.9	4.58	2.66	3.86	3.73	5	6.01	4.01	-1.31	8.28	-1.21	-1.42	-6.45
NC(=O)c1ccc(-c2nc(-c3ccccn3)c(-c3ccc4c(c3)OCO4)[nH]2)cc1	7.47	0.98	-0.16	1.97	6.61	6.29	8.97	4.67	5.88	6.95	13.7	-0.12	-1.49	2.07	2.89	3.87	4.86	2.17	1.98	0.63
CC1=C(C(=O)Nc2ccc3[nH]ncc3c2)C(c2ccc3ccccc3c2)CC(=O)N1 (stereo not given)	13.7	2.73	17.3	3.97	7.64	20.4	65.8	12.4	53.2	20.1	60.5	34	67.5	7.1	14.5	13	64.9	1.12	1.41	2.43
CC(=O)Nc1cccc(C#Cc2cncnc2Nc2ccc(OCc3cccc(F)c3)c(Cl)c2)n1	9.6	0.61	1.2	-2.77	8.14	-1.11	2.59	0.14	10.2	0.37	13.9	0.21	0.21	2.41	-0.69	2.96	0.48	1.99	6.25	5.47
CCn1c(-c2nonc2N)nc2cncc(C(=O)N3CCNCC3)c21	4.8	3.81	4.59	4.67	9.07	4.73	6.87	3.5	6.04	5.85	5.78	3.02	4.33	7.86	7.97	14.1	16.4	-3.72	-2.89	-1.71
CNC(=O)c1cncc(/C=C/c2c(Cl)cccc2Cl)c1	17.8	3.04	11	4.56	7.83	3.32	12.3	3.35	10.2	14.7	14.9	6.34	-0.69	11.1	11.8	14.3	47.2	1.5	8.71	1.45
Cc1nn(C)c2cc(N(C)c3ccnc(Nc4cccc(S(N)(=O)=O)c4)n3)ccc12	61.6	3.71	11.6	9.35	17.8	11.9	39	5.4	34.2	12.6	46.8	5.47	22.4	63.2	80.2	11.1	49.5	0.83	9.11	-6.41
CS(=O)(=O)Nc1ccc(N/C=C2\C(=O)Nc3ccccc32)cc1	38	-0.66	0.76	-3.21	20.1	10.4	49.4	17.9	66.2	8.53	50	-3.2	6.3	1.48	6.73	-2.8	8.01	-2.57	1.32	-1.22
Cc1nnc(-c2ccc(C)c(-c3ccc(C(=O)Nc4cccc(C#N)c4)cc3)c2)o1	10.9	2.05	2.02	4.97	6.48	7.9	12.9	4.42	8.03	4.58	15.7	1.95	3.79	1.81	1.44	3.95	6.82	-0.52	0.42	3.5
O=C(Nc1n[nH]c2nc(-c3ccco3)c(Br)cc12)C1CC1	6.81	1.22	4.35	-1.24	3.71	6.36	4.7	4.14	0.95	4.67	-2.51	1.47	4.05	3.63	3.03	12.5	14.2	-2.24	-0.3	0.12
Nc1nc(-c2ccc3c(c2)C(=Cc2cc(Br)c(O)c(Br)c2)C(=O)N3)cs1	7.52	0.6	3.29	-1.15	6.43	7.13	12.3	1.75	9.79	3.97	7.25	-0.43	2.87	2.9	7.73	0.53	-0.25	9.94	53	1.06
CS(=O)(=O)CCN(CC#N)Cc1ccc(-c2ccc3ncnc(Nc4ccc(OCc5cccc(F)c5)c(Cl)c4)c3c2)o1	6.45	1.47	2.48	3.85	9.33	0.24	2.76	1.02	3.35	2.36	3.1	0.07	0.14	6.53	4.3	3.38	4.01	1.13	-1.83	1.85
